Screens: PubChem, National Center for Advancing Translational Sciences (NCATS)
Compounds with a hit are over-represented: about 9% of the library has one in this group of screens.
HTT cytoprotect: protects HTT-Q103 PC12 cells, measured by ATP; PC12 HTT-Q103 induced, cytoprotection, ATP luminescence, 40 h; Potency, µM (doses to about 56.4 µM), inactives show cytoprotection (ATP increase), actives largely listed as activators; 0.14% of 230,000 active; also: % of control where 0% means no effect; nearly all actives have a fitted effect of over 45% in size
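PC12 cells with ecdysone-inducible HTT exon 1 Q103-GFP, induced with 100 nM tebufenozide and co-treated with library compounds in a dose series (1536-well, 1500 cells/well). Cytoprotection read as ATP content by ATPlite luminescence.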
HPGD inh: blocks human HPGD enzyme activity. P15428. purified HPGD, NADH fluorescence kinetic, PGE2 substrate. Potency, µM, for inactives: at the highest dose activity change, negative = inhibition, most hits filed as inhibitors. 4.3% of 150,000 active; active = well fitted inhibition curve with a large enough effect, not every such curve was filed as active; inconclusive = small, poorly fitted or top-dose-only effect, or another doubt; inactive = no such curve, though single readings can be large or run the other way; also: % is scaled to controls: 0 for no effect and ±100 for the full control effect
Target sequence (P15428 whole entry, looked up): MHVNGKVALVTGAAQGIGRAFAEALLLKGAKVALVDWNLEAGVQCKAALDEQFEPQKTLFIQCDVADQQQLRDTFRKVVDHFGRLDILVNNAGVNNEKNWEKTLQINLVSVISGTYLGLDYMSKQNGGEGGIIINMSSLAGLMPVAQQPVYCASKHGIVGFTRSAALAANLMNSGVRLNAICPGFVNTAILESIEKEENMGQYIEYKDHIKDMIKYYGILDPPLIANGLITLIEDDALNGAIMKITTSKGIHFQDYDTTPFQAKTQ
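20 nM HPGD preincubated 15 min at room temperature with compound in 50 mM Tris-HCl pH 8, 0.01% Tween 20. Started with 1 mM NAD+ and 30 uM prostaglandin E2; NADH fluorescence (360/450 nm) read 5 times over 30-s intervals, last minus first.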
HTT aggregate: inhibitors of mutant huntingtin aggregate formation in PC12 cells | PC12 HttQ103-GFP aggregates, Acumen cytometry, 40 h | Potency, µM (top dose mostly 46.1 µM), for inactives: at the top dose activity change, negative = inhibition, actives largely listed as inhibitors | 1.1% of 220,000 active | AID 1688; also: % is scaled to controls: 0 for no effect and ±100 for the full control effect; nearly all actives have a fitted effect of over 60% in size
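Read-out: GFP aggregate count by laser scanning cytometer (488 nm excitation, 500-530 nm emission, 1–25 µm objects >6 SD above background). Cells: PC12, inducible HTTex1-Q103-GFP, 100 nM tebufenozide; compounds titrated.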
Lamin A splicing: LMNA splicing modulation | HeLa LMNA splicing GFP/RFP minigene ratio, 48 h | Potency, µM (highest dose often 46.1 µM), for the others: at the top dose ratio change, negative = inhibition, most hits filed as inhibitors | 0.01% of 200,000 active | AID 1487; active = well fitted inhibition curve with a large enough effect in the signal ratio, with a control signal flat, not every such curve was filed as active; inconclusive = small, poorly fitted or top-dose-only effect, or effect the other way, or a change in a side signal; the % refers to the signal ratio; also: % is scaled to controls: 0 for no effect and ±100 for the full control effect
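Read-out is the ratio of GFP to DsRed2 object intensity, acquired by 488 nm laser-scanning cytometry on HeLa lamin A-EGFP minigene reporter cells. Compound incubation 48 hrs at 37 °C in Opti-MEM with 2% FBS; DMSO 0.5% final.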
Luc counter: Kinase-Glo luciferase inhibition (counter-screen); Q27757; Kinase-Glo luciferase, ATP luminescence, 8 min; Potency, µM (top dose mostly 38.3 µM), for the others: at the top dose activity change, negative = inhibition, usual class: inhibitors; 0.28% of 200,000 active; also: % is scaled to controls: 0 for no effect and ±100 for the full control effect; nearly all actives have a fitted effect of over 60% in size
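Compound is pinned into ATP-containing buffer (10 uM ATP, imidazole pH 7.2, 7 mM MgCl2). Kinase-Glo luciferase reagent is then added. Light output is recorded following an 8-min room-temperature incubation.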
ALDH1A1 block: inhibitors of human aldehyde dehydrogenase 1A1. 7.3% of 220,000 active. P00352. Purified ALDH1A1, NADH fluorescence, propionaldehyde substrate. Potency, µM (titrated, usually from 75.3 µM), for inactives: top-dose activity, negative = inhibition, usual class: inhibitors; active = well fitted inhibition curve with a large enough effect, not every such curve was filed as active; inconclusive = small, poorly fitted or top-dose-only effect, or another doubt; inactive = no such curve, though single readings can be large or run the other way;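 also: plate controls were no enzyme wells and a reference inhibitor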
Target sequence (P00352 whole entry, looked up): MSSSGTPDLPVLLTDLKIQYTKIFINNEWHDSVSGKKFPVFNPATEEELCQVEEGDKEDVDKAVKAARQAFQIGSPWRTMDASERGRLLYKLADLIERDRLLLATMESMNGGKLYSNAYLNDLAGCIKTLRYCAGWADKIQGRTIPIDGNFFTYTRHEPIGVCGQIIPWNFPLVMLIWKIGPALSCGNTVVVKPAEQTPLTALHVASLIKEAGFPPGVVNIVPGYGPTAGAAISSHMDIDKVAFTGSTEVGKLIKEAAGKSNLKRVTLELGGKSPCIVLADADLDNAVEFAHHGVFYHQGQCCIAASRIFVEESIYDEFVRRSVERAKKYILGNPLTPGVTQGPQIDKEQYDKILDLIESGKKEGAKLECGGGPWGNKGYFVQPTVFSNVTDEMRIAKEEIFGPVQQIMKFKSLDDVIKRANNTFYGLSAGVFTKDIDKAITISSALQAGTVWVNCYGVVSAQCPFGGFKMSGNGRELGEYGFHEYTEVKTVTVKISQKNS
An asterisk follows results filed as active; ? = inconclusive; · = no result shown; [ ] = dose if it differs, or a comment. Unless noted, calls follow the shape of the dose curve; as a rule, active = well fitted curve in the direction sought with a large enough effect; inconclusive = small, poorly fitted or top-dose-only effect, or another doubt; inactive = no such curve, though single readings can be large; an effect the other way counts as inactive or inconclusive. Potency is read from the fitted curve at half-maximal effect.

SMILES | HTT cytoprotect | HPGD inh | HTT aggregate | Lamin A splicing | Luc counter | ALDH1A1 block
CN1CC(=O)N(CC(=O)Nc2cc(Cl)cc(Cl)c2)C1=O | -11% | · | 8% | ? | -1% | 10µM*
CCc1c(C)nc2ncnn2c1N1CCCC(C(=O)NCc2ccc3c(c2)OCO3)C1 (configuration not stated) | 12%[10 µM] | -17% | -9% | ? | 0% | -6%
CS(C)(=O)=O | -16% | -14% | · | · | -3% | 5%
CCOC(=O)c1cc(-c2ccco2)nn1-c1ccc(C)cc1 | -42% | · | 18% | -22%[46 µM] | 1% | 14µM*
CCOC(=O)c1c(NC(=O)CSc2nncn2C)sc(C)c1C | -2% | -14% | -12%[9.22 µM] | 10% | 5% | -4%
COc1cccc(/C=C2\C(=O)N(c3cccc(C)c3)C(=O)c3ccccc32)c1 | 3%[10 µM] | 4µM* | 3% | -1% | -4% | ?
Nc1ccc2nc(-c3ccccc3)sc2c1 | -113% | ? | -6% | ? | 7.9µM* | ?
O=C(NNc1ccccc1[N+](=O)[O-])Nc1ccc(Cl)c(Cl)c1 | · | -19% | 11µM* | ? | 2% | ?
O=C(Nc1ccc2c(c1)CCC2)C1CCN(c2c3c(nc4ncnn24)CCC3)CC1 | 5%[10 µM] | ? | 11µM* | ? | 2% | 16µM*
CCOC(=O)CSc1nc(C2CC2)cc(-c2ccc(Cl)cc2)c1C#N | 33%[10 µM] | ? | -3% | 4% | 0% | 32µM*
O=C(N/N=C/c1ccc(OC2CSC2)cc1)c1ccccc1 | -26% | -11% | -25% | ? | -19% | 0%
CCOC(=O)C1=C(C)NC(=S)NC1C (configuration not stated) | 21% | · | 22% | ? | 0% | 0%
Cc1nc2ccccn2c1C(=O)N=Nc1c(O)n(CCC(C)C)c2ccccc12 | 14%[10 µM] | -1% | 35µM* | -5% | 2% | ?
O=[N+]([O-])c1cc(C(F)(F)F)ccc1SCC(O)CO (configuration not stated) | -1%[10 µM] | · | 10% | · | -1% | -11%
CC(=O)c1ccc(N2CCN(C(=O)c3ccc4c(=O)n(-c5ccccc5)c(=O)[nH]c4c3)CC2)cc1 | -12%[10 µM] | -29% | -1% | ? | 2% | 14µM*
CCOc1ccc(N2C(=O)CC(NCCNc3ccc([N+](=O)[O-])cn3)C2=O)cc1 (configuration not stated) | -9% | · | -19% | 15%[46 µM] | 0% | 0.89µM*
CCOC(=O)Cn1nnnc1C(CC)N(Cc1cc2c(C)cc(C)cc2[nH]c1=O)C1CCCC1 (configuration not stated) | -26% | -7% | 4%[9.22 µM] | 5% | 1% | 18µM*
CCc1c(C)nc2ncnn2c1N1CCCC(C(=O)Nc2ccc(NC(C)=O)cc2)C1 (configuration not stated) | 3% | ? | -8% | 14% | -5% | 13µM*
Cc1ccccc1OCc1nnc(SCc2cc(=O)[nH]c3ccccc23)n1-c1ccccc1 | 43%[10 µM] | -10% | -1% | -9% | 0% | -3%
COc1cccc2cc(C(=O)C3=C(O)C(=O)N(CCCN4CCOCC4)C3c3ccncc3)oc12 (configuration not stated) | -10%[0.074 µM] | · | · | · | · | ·
Cc1[nH]nc2c1C(c1ccccn1)N(c1ccc(Br)cc1)C2=O (configuration not stated) | -33% | -22% | -14% | -3% | -2% | 4%
Nc1cc2ccncc2c2ccccc12 | 20%[10 µM] | · | 0.35µM* | · | · | ·
Cc1ccc(NC(=O)c2c(C(=O)Nc3ccccc3)sc3nc(C)cc(=O)n23)cc1 | -21% | · | ? | 20%[46 µM] | -1% | 4.5µM*
COCCCn1c(Cc2csc(Nc3cccc(Cl)c3)n2)nnc1SCC(=O)OC | -4%[10 µM] | -24% | -16% | 8% | -1% | -13%
CC(C)C(=O)N1CCN(c2ccccc2NC(=O)c2cc([N+](=O)[O-])ccc2N2CCOCC2)CC1 | -19% | · | ? | · | 2% | 7%
SMILES | HTT cytoprotect | HPGD inh | HTT aggregate | Lamin A splicing | Luc counter | ALDH1A1 block
C/C(CC(=O)Nc1cccc(Cl)c1C)=N\NC(=O)C(=O)NCC(C)C | · | -5% | 16% | 3% | -1% | ?
CCCCC(=O)NNC(=S)NC(=O)CCC | 7%[1.9 µM] | -14% | -6% | -11% | 4% | -12%
Cc1ccc(/C=C2\SC(=S)N(CC3CCCO3)C2=O)o1 (configuration not stated) | -25%[10 µM] | · | -2%[9.22 µM] | · | · | ·
CC(C)COc1ccc(C(=O)Nc2sc3c(c2C(=O)O)CC(C)(C)OC3)cc1 | -17%[10 µM] | · | -6%[9.22 µM] | · | 0% | 20µM*
COc1ccc(OC)c(NC(=O)CSc2nnc(CNC(=O)c3ccco3)o2)c1 | 0% | -16% | 3% | 4% | -1% | 10µM*
NC(=O)c1ncc(C(F)(F)F)cc1Cl | -6%[10 µM] | · | -5% | 12%[46 µM] | -2% | 0%
COc1ccc(OC)c(C2C3=C(CC(C)(C)CC3=O)Nc3nnnn32)c1 (configuration not stated) | 26%[10 µM] | -13% | 6% | -5% | 3% | 10%
CC(C)(C(=O)O)n1cncn1 | -29% | · | 12% | ? | -5% | 9%
O=C(CSc1ccc(Cl)cc1)NN=C1CCCCCC1 | -18% | · | 4% | 26%[46 µM] | 1% | ?
O=c1c2ccccc2sn1-c1ccc(S(=O)(=O)N2CCCCC2)cc1 | 19%[10 µM] | · | · | · | · | ·
Cc1ccccc1-c1cnn(-c2cccc([N+](=O)[O-])c2)c1N | -32% | · | 2% | · | 3% | -2%
CN(C)CCCN1c2ccccc2Sc2cnccc21 | 12%[10 µM] | 0% | · | · | -3%[7.66 µM] | 7%[13.5 µM]
NC(=O)C1CCN(C2CC(=O)N(Cc3cccs3)C2=O)CC1 (configuration not stated) | -10% | 5% | -11% | 7% | -1% | ?
CCn1c(SCC(=O)Nc2ccc3c(c2)oc2ccccc23)nnc1-c1ccc(N)cc1 | -19% | ? | -1% | ? | 16% | 25µM*
COc1ccc(OC)c(NC(=O)CSc2nnc(C)n2Cc2ccccc2)c1 | 9% | -11% | 11% | -5% | 4% | 18µM*
COCCCn1c(SCc2nnc(-c3ccc(OC)c(OC)c3)o2)nc2ccccc2c1=O | 4%[10 µM] | 20µM* | 18% | ? | 1% | -15%
CCCCCC(=O)NC(=S)Nc1ccc(NC(=O)c2ccco2)cc1 | · | ? | -6% | -9% | 0% | ?
CCCC[n+]1c(C)sc2cc(OC)ccc21 | -3%[10 µM] | · | 6%[9.22 µM] | · | -4% | -2%
CCCC(=O)OCCNc1cc(Sc2nc3ccccc3[nH]2)c2nonc2c1[N+](=O)[O-] | -59%[10 µM] | 7.9µM* | ? | ? | -1% | 7.1µM*
COc1cc(/C(C)=N\NC(N)=S)cc(OC)c1OC | · | -4% | ? | -2% | -1% | 12%
CCNNC(=O)C(O)(c1cccc(C)c1)c1cccc(C)c1 | 15%[1.9 µM] | -9% | 5% | ? | 4% | 9%
O=C(/C=C/c1cccc([N+](=O)[O-])c1)NC(=S)Nc1ccc(CN2CCOCC2)cc1 | -4%[10 µM] | -12% | 31% | -23% | 6% | 3.2µM*
